Bioassay records as filed in PubChem.
Sfp PPTase inh – qHTS Assay for Inhibitors of Bacillus subtilis Sfp phosphopantetheinyl transferase (PPTase); Biochemical Sfp PPTase activity, qHTS; Potency, µM, inactives show largest response in the series, negative = inhibition, hits mostly inhibitors; 310,000 tested, 3.5% active; AID 1490, 2009;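 further: the enzyme is Sfp with the accession as filed and its product quenches rhodamine fluorescence; 0% = enzyme reaction without inhibitor and -100% = no enzyme wells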
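Fluorescence-quenching assay: 15 nM Sfp-PPTase preincubated 15 min at room temperature with compound, then 5 uM rhodamine-CoA and 12.5 uM BHQ-2-labelled YbbR peptide added. Fluorescence (ex 525/em 598 nm) read at start and after 30 min; difference gives rate.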
ALOX12 inh – Primary qHTS assay for inhibitors of human arachidonate 12S-lipoxygenase (ALOX12): Round 2; purified 12hLO, xylenol orange hydroperoxide absorbance; Potency, µM (titrated, usually from 108 µM), without a hit: top-dose activity change, negative = inhibition, actives largely listed as inhibitors; 580,000 tested, 1.1% active; AID 1671190, 2021
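Hydroperoxide product was detected by ferrous iron/xylenol orange as the 573 to 405 nm absorbance ratio. Arachidonic acid at 40 uM (final) was turned over for 30 min at room temperature by 150 nM human 12hLO, pH 7.0 Hepes buffer, after 15 min compound preincubation.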
VDR inhibitor – Inhibitors of the vitamin D receptor (VDR): qHTS; Vitamin D3 receptor (Homo sapiens), P11473; VDR-SRC2-3 peptide fluorescence polarization, 2 h; Potency, µM, inactives show max response, negative = inhibition, hits mostly inhibitors; 400,000 tested, 0.93% active
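Inhibition of the VDR/SRC2-3 peptide interaction is quantified by fluorescence polarization. Compounds (23 nl, pintool) incubate with the reagents for 2 hours at ambient room temperature.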
PLK1 PBD inh – qHTS for Inhibitors of PLK1-PDB (polo-like kinase 1 - polo-box domain): Primary Screen | 360,000 tested, 2.8% active | Serine/threonine-protein kinase PLK1 (Homo sapiens), P53350 | Plk1 PBD binding of FITC phosphopeptide, fluorescence polarization | Potency, µM, for inactives: max response, negative = inhibition, usual class: inhibitors; further: series mostly up to about 57 µM; nearly all actives have a fitted effect of over 65% in size
Target sequence (P53350 whole entry, looked up, the tested form may be a part): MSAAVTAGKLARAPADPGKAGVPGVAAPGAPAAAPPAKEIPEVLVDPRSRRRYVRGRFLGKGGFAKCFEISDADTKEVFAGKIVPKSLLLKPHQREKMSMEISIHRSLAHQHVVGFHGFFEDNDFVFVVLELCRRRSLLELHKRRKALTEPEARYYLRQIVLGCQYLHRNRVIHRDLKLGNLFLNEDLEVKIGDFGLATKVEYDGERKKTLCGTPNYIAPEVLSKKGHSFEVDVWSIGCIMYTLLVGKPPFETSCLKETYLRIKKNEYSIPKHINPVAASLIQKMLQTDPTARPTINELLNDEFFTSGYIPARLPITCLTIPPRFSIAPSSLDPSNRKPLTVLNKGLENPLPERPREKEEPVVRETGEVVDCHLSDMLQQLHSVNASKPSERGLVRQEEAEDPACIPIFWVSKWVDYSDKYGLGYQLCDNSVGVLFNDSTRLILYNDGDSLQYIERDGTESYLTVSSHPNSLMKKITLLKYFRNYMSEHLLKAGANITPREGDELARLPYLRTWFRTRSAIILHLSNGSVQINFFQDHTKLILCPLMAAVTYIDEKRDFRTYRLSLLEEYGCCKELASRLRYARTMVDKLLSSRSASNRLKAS
* marks the source's active call; other numbers are inactive results; ? = inconclusive; . = no result shown; ! = not active in a repeat; [ ] = remark or other dose. A selection: hits, their analogues and other compounds. The true share with any hit is near 4.2%. The call rests on the fitted dose curve; in most records, active means well fitted curve in the direction sought with a large enough effect; inconclusive means small, poorly fitted or top-dose-only effect, or another doubt; inactive means no such curve, though single readings can be large; an effect the other way counts as inactive or inconclusive. Unless noted, on the % scale 0 is the no-effect control and ±100 the full control effect; potency means the concentration at half of the fitted maximal effect.

SMILES	Sfp PPTase inh	ALOX12 inh	VDR inhibitor	PLK1 PBD inh
Cc1ccc(NC(=O)Cn2c(CCC(=O)O)ccc2-c2cccs2)cc1Cl	40µM*	?	2%	-8%
Cc1ccc([C@H]2Nc3ccc(S(=O)(=O)Nc4cccc(Cl)c4C)cc3[C@H]3C=CC[C@H]32)cc1	.	40µM*	-6%	.
Cc1ccc(CCNC(=O)c2ccc3c(c2)N(Cc2ccc(F)cc2)CCS3)cc1	.	?	-26%	.
Cc1cccc(-n2c(C)nc3cc(C(=O)N4CCOCC4)ccc32)c1	25%	7%	?	27µM*
COC(=O)Cn1nc2n(c1=O)CCN(Cc1ccccc1C)C2=O	.	5%	.	.
O=C(/C=C/c1ccccc1Cl)NC1CCS(=O)(=O)C1 (centres undefined)	5%	2%	?	3.8µM*
Fc1ccccc1Nc1n[nH]c(=S)s1	50µM*	25µM*	-18%	30µM*
CCCCCc1ccc(OCCCC[n+]2ccc(C)cc2)c(CCCCC)c1	50µM*	?	0%	-12%
CC(=O)Nc1ccc(C2(C(=O)N3CCN(c4ccccc4)CC3)CCCCC2)cc1	.	5%	.	.
Cn1c(=O)c(-c2ccc(F)cc2)nc2cnc(OCc3ccccc3)nc21	0%	27%	0%	.
CC(C)=C[C@H]1C[C@H](C)[C@H]2CC[C@H](C)c3c(O[C@@H]4OC[C@@H](O)[C@H](O)C4O)c(O)c(C)c1c32 (some centres undefined)	.	?	-8%	-12%
COc1ccc(C(=O)Nc2ccc(NC(=O)c3cccs3)cc2)cc1Cl	-9%	-19%	?	3.8µM*
O=C(CN1C(=O)/C(=C/c2ccc(Cl)cc2)SC1=S)NC1C=CS(=O)(=O)C1 (centres undefined)	40µM*	-18%	-7%	-18%
O=C1OCc2cccc([N+](=O)[O-])c21	2%	1%	-12%	-11%
CC(/C=C1\SC(=S)N(NC(=O)c2ccncc2)C1=O)=C\c1ccccc1	45µM*	?	?	-23%
CCOc1ccccc1C(=O)Nc1nnc(COC)s1	14%	-1%	-4%	-8%
O=C(NC(C(=O)c1ccccc1)n1cnccc1=O)c1ccccc1 (centres undefined)	11%	232%	-5%	-30%
O=[N+]([O-])c1c(NCCO)cc(N2CCCCCC2)c2nonc12	-1%	?	1%	-14%
O=[N+]([O-])c1cc(-c2csc(NCCc3nc4cc(C(F)(F)F)ccc4n3CCCO)n2)ccc1Cl	.	-17%	-12%	-8%
c1ccc2c(Nc3nc4c(s3)CCCC4)cccc2c1	50µM*	0%	-4%	?
CCN1CCc2nc3sc(C(=O)Nc4cccnc4Cl)c(N)c3cc2C1	-20%	-1%	-19%	-11%
NNC(=O)c1cncn1-c1ccc(F)cc1	9%	3%	-14%	-29%
O=c1cnc2cncnc2n1Cc1ccccc1Cl	13%	?	40µM*	.
O=C(NC1CC1)c1cc(-c2ccco2)nc2ccccc12	45µM*	?	-11%	21µM*
CCOc1cc(/C=C/C(=O)c2ccccc2Cl)cc(Cl)c1O	.	35µM*	.	.
SMILES	Sfp PPTase inh	ALOX12 inh	VDR inhibitor	PLK1 PBD inh
O=C1CSC(=S)N1N1C(=O)c2cccc([N+](=O)[O-])c2C1=O	0.71µM*	.	.	.
O=C(Nc1ccccc1O)c1cc2cc(Br)ccc2oc1=O	9%	-20%	-10%	-10%
O=C(CSc1nnc(Cn2c(=O)sc3ccccc32)n1-c1ccccc1)N1CCOCC1	56µM*	?	-9%	?
Clc1ncc(C#Cc2ccccc2)c2ncncc12	.	.	28µM*	.
C/C=C(/C(=C/C)c1ccc(O)cc1)c1ccc(O)cc1	17%	50µM*!	-10%	-11%
O=C1N(c2ccccc2C(F)(F)F)O[C@@]1(c1ccccc1)C1CCCCC1	.	-2%	-1%	-12%
O=C(c1c[nH]c(C(=O)C(Cl)(Cl)Cl)c1)c1c(F)cccc1F	-1%	-8%	?	5.3µM*
CSc1ccc(/C=N/Nc2ccc(F)cc2)cc1	.	1.3µM*	.	.
CSc1ccc(/C=N/Nc2nc(C)cc(C)n2)cc1	9%	2%	5%	2%
COc1ccc(Cl)cc1-c1n[nH]c(=S)n1Cc1ccccc1	-1%	-16%	6%	-10%
O=C(Oc1c(Br)cc(C(=S)N2CCOCC2)cc1Br)c1ccc(Cl)cc1	-69%	?	?	6.7µM*
CN(C)c1ccc(C=NN2CCCCCC2)cc1	.	?	5%	-10%
Cc1cccc(C(=O)NC(=S)Nc2ccccc2C(=O)O)c1	?	40µM*	-11%	?
CSc1ccc(/C=N/Nc2cccc(Cl)c2)cc1	.	1.4µM*	.	.
CN(CC(=O)NCc1ccc2c(c1)OCO2)S(=O)(=O)c1ccc(F)cc1	19%	-1%	7%	-3%
CC1(C)CC(=O)C=C(N2CCN(C3=CC(=O)CC(C)(C)C3)CC2)C1	-8%	.	.	.
CCOC(=O)c1ccccc1NC(=O)CN1C(=O)CCS(=O)(=O)c2ccccc21	1%	0%	-9%	-2%
CCCN1CCCCC12Cc1ccccc1CN(C(=O)CCCC(=O)O)C2 (centres undefined)	.	0%[6.33 µM]	.	.
CN1CC(=O)N(CC(=O)N2N=C(c3ccc(Cl)cc3)CC2c2ccco2)C1=O (centres undefined)	20µM*	-8%	-18%	-16%
CC(C)Oc1ccc(S(=O)(=O)N2CCOCC2)cc1NC(=O)CC1CCCC1	.	23%	1%	-10%
N#CC1=C(N)Oc2c(oc(CO)cc2=O)C1c1ccsc1 (centres undefined)	50µM*	?	-12%	-27%
O=C(N/C(=C/c1ccco1)C(=O)N1CCc2ccccc21)c1ccco1	40µM*	58%	-9%	-10%
Cc1c(Cl)ccc(S(=O)(=O)NCCN2CCOCC2)c1Cl	9%	-8%	-10%	3%
Cc1ccc(-c2nc3ncccn3c2Nc2ccc3c(c2)OCO3)o1	-13%	-1%	-19%	-5%
O=C(NC(=S)Nc1ccccc1C(=O)O)c1cncc(Br)c1	10µM*	-7%	50µM*	9.5µM*
